Screening results deposited in PubChem BioAssay by National Center for Advancing Translational Sciences (NCATS).
IL-2 act: activates IL-2 in a cell-based reporter assay. activation, % (series mostly up to about 46 µM). IL-2 activation reporter assay, cell-based qHTS; stimulated with anti-CD3/CD4/CD28 beads; in transgenic mouse T cells. hit rate 0.065% among 360,000; in the data active means activation above about 50%; inconclusive means mostly about 30% to 49%; further: 0% is about no effect
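Readout is EGFP and DsRed signal by fluorescent plate cytometry after 18 h at 37 degrees C. Transgenic mouse T cells (750/well) received compound for 60 min before bead stimulation (anti-CD3, anti-CD4, anti-CD28); memory T cells served as non-tolerant control.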
BRCA1 expr act: BRCA1 expression activation; MCF7-BRCA1-FFLuc reporter, luminescence, 48 h; response scale: scaled: vehicle 0%, 10 µM genistein 100%; Potency, µM (highest dose often 46.1 µM), inactives show at the top dose activation, most hits filed as activators; hit rate 1.1% among 380,000; AID 624202; further: potency means the concentration at half of the fitted maximal effect; nearly all actives have a fitted effect of over 80% in size
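MCF7 cells carrying a BRCA1-firefly luciferase reporter (2000 cells/well, phenol-red free MEM) were attached for 2 h at 37 °C, then given compounds for 48 h. Luminescence was read 15 min after luciferase reagent; activity normalized to genistein (10 microM) and DMSO.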
TrxR1 substrate: is turned over as a substrate by rat TrxR1; purified TrxR1 substrate turnover, NADPH consumption readout; Potency, µM (doses to about 114 µM), inactives show at the top dose activity change, negative = substrate turnover; O89049; hit rate 0.01% among 390,000; AID 588456; further: potency means the concentration at half of the fitted maximal effect; on the % scale 0 is the no-effect control and ±100 the full control effect; nearly all actives have a fitted effect of over 50% in size
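Rat TrxR1, dispensed at 90 nM, was prereduced with 400 uM NADPH (final) for 5 min at ~22 deg C, then incubated with compound 15 min before 400 uM selenite. A first-read NADPH fluorescence drop versus no-compound background flagged substrates.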
TrxR1 inh: inhibitors of rat thioredoxin reductase 1; Potency, µM (highest dose often 114 µM), for the others: at the highest dose activity change, negative = inhibition, usual class: inhibitors; hit rate 1% among 390,000; recombinant rTrxR1, NADPH fluorescence consumption, selenite substrate; further: potency means the concentration at half of the fitted maximal effect; on the % scale 0 is the no-effect control and ±100 the full control effect; nearly all actives have a fitted effect of over 65% in size
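Rat TrxR1 (90 nM in the dispensed reagent) was pre-reduced with 400 uM NADPH for 5 min at room temperature, then incubated with compound for 15 min. After 400 uM selenite was added, NADPH fluorescence (Ex 340/Em 450 nm) was followed for 8 min.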
Giardia kill: Giardia lamblia killing | AID 540267 | Giardia lamblia trophozoite viability | activity change, % at 7.66 µM, hits read low | hit rate 0.15% among 340,000; in the data active means activity change below about -80%; inconclusive means between about -30% and that limit;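 further: parasites exposed to compound for two days anaerobically before the ATP read; on the % scale 0 is the no-effect control and ±100 the full control effect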
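Compounds were tested on trophozoites seeded at 100 cells/well and held 48 hrs at 37 deg C anaerobically. An ATP-based luminescent kit measured the remaining live cells.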
IDH1 R132H inh: human IDH1 R132H inhibition; hit rate 0.093% among 390,000; O75874; IDH1-R132H enzyme, NADPH consumption, diaphorase/resazurin fluorescence; Potency, µM (top dose mostly 76.6 µM), for inactives: at the top dose activity change, negative = inhibition, actives largely listed as inhibitors; AID 602179; further: potency means the concentration at half of the fitted maximal effect; on the % scale 0 is the no-effect control and ±100 the full control effect; nearly all actives have a fitted effect of over 65% in size
Target sequence (O75874 whole entry R132H, stated change not applied): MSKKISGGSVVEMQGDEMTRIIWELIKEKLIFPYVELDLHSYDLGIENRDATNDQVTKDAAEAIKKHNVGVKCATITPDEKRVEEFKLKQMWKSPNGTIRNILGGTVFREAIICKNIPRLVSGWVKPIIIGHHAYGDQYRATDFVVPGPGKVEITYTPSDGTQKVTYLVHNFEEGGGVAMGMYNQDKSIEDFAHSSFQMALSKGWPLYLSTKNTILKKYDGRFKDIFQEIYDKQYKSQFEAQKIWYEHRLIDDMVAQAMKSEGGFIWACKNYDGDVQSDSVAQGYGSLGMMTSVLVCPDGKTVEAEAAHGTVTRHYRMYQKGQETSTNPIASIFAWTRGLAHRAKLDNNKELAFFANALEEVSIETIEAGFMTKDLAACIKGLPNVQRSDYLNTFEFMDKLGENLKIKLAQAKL
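IDH1-R132H (0.5 ug/mL dispensed) in pH 7.5 Tris buffer was preincubated 30 min with compound, then given a substrate mix of 0.016 mM NADPH and 2 mM alpha-KG for 80 min at room temperature; remaining NADPH was read by diaphorase/resazurin fluorescence.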
* = called active by the depositor; ? = inconclusive; . = not tested or not shown; [ ] = another dose, or the depositor's remark. Hits are enriched below; roughly 2.2% of the tested compounds scored in any of these assays. Unless noted, the call rests on the fitted dose curve; in most records, active means well fitted curve in the direction sought with a large enough effect; inconclusive means small, poorly fitted or top-dose-only effect, or another doubt; inactive means no such curve, though single readings can be large; an effect the other way counts as inactive or inconclusive.

SMILES	IL-2 act	BRCA1 expr act	TrxR1 substrate	TrxR1 inh	Giardia kill	IDH1 R132H inh
O=C(/C=C/c1ccco1)NCC(=O)N/N=C/c1ccc([N+](=O)[O-])cc1	-1	-19%	-10%	45µM*	-21	-4%
CN(Cc1ccccc1)C(=O)c1ccc2c(c1)N(Cc1ccccc1F)C(=O)c1ccccc1S2(=O)=O	.	-35%	-4%	25%	.	6%
Cc1c(-c2ccc(Cl)cc2)c(=O)oc2c(CN3CCN(C)CC3)c(O)ccc12	.	.	47%[57.1 µM]	8%[57.1 µM]	.	-6%
CSc1nnc(NC(=O)c2nc(S(=O)(=O)Cc3ccccc3)ncc2Cl)s1	0	-22%	-8%	32µM*	10	3%
O=C(C1CCN(S(=O)(=O)Cc2ccccc2)CC1)N1CCN(c2ccc(F)cc2)CC1	.	.	-4%	-2%	.	-3%
Cc1c(CCOC(=O)c2cc([N+](=O)[O-])cc([N+](=O)[O-])c2)sc[n+]1CC(=O)c1ccccc1	1	3%	1%	79µM*	-14	-6%
O=C(Nc1ccc2c(c1)CCC2)c1cc(F)cc(F)c1	-3	3.2µM*	-8%	0%	-6	10%
CCSc1nc(N2CCOCC2)c2c(c1C#N)CCCC2	0	-11%	8%[57.1 µM]	10%[57.1 µM]	11	-2%
Cc1ccc(CN2CCOCCS2(=O)=O)cc1	.	.	-3%	-1%	.	.
CCCN(CCC)C(=O)Cn1c(=O)n(-c2ccc(CC)cc2)c(=O)c2c3c(sc21)CCC3	.	3%	-6%	3%	.	1%
O=C(/C=C/c1ccco1)Nc1cccnc1Cl	1	?	1%	16µM*	-25	-8%
COCc1cc(C)nc2sc(C(=O)Nc3cccc(OC)c3)c(N)c12	0	2.5µM*	3%	22%	-6	4%
C#CCN(Cc1ccc(OC)cc1)S(=O)(=O)C=C	.	.	0%	-15%	.	.
COc1ccc(-c2nc3sc(CCNC(=O)c4cccc(C(F)(F)F)c4)c(C)n3n2)cc1	.	6.3µM*	-2%[57.1 µM]	10%[57.1 µM]	.	9%
CCN1/C(=C2/SC(=S)N(NC(C)=O)C2=O)Sc2ccc(OC)cc21	1	-10%	-18%	-2%	-2	0%
COc1cc(C2C(=O)N(C3CCCCCC3)CC(=O)N2Cc2ccccc2)ccc1OC(C)C (configuration not stated)	.	.	0%[57.1 µM]	9%[57.1 µM]	.	4%
COc1cccc(CN2c3ccc(Br)cc3C(=O)CS2(=O)=O)c1	2	6%	-2%	2.2µM*	23	11%
COc1cccc2c(=O)c(C(=O)NCCc3ccccc3)c[nH]c12	0	10µM*	54%	2%	31	5%
C=C1C=CS(=O)(=O)N(C(CC(C)C)C(=O)OC)C1 (configuration not stated)	.	.	-2%	11µM*	10	.
CCc1cc(=O)oc2cc(OC(=O)CN3C(=O)NC4(CCCC4)C3=O)ccc12	-1	-2%	114%[57.1 µM]	?	7	5%
c1ccc(CSc2nnc(Cc3ccccc3)o2)cc1	2	13µM*	2%[57.1 µM]	14%[57.1 µM]	6	2%
CCNc1nc(N)c(C(=O)c2ccc(Cl)s2)s1	-1	5µM*	2%	1%	3	-11%
Brc1ccc(C=C2C=c3ccccc3=C2)cc1	.	10%	-3%	35µM*	.	.
CCSc1ccccc1C(=O)Nc1nc2ccccc2c(=O)[nH]1	2	-2%	6%[57.1 µM]	21%[57.1 µM]	3	5%
COc1ccc(Nc2cc(C(=O)NCc3ccccc3OC)c3ccccc3n2)cc1	.	.	6%[57.1 µM]	24%[57.1 µM]	.	5%
COc1cccc(NC(=O)CN2CCCN(S(=O)(=O)c3ccc(Br)cc3)CC2)c1	.	.	-13%	-12%	.	5%
O=C(N/N=C/c1cc([N+](=O)[O-])ccc1O)C(O)(c1ccccc1)c1ccccc1	1	-66%	-16%	-7%	13	-18%
COCC(C)NC(=O)Cc1ccc(Cl)cc1 (configuration not stated)	0	-11%	14%[57.1 µM]	32%[57.1 µM]	-14	-2%
